Inconclusive results are not listed. A call without a number means that no potency is given here. Unmarked numbers belong to inactive results. Calls of active or inactive are those of the source. Unless noted, calls follow the shape of the dose curve; as a rule, active = well fitted curve in the direction sought with a large enough effect in the repeat runs; inconclusive = weak or mixed curves; inactive = no such curve, though single readings can be large; an effect the other way counts as inactive or inconclusive.
Legend:
[1] = qHTS assay to identify small molecule antagonists of the peroxisome proliferator-activated receptor delta (PPARd) signaling pathway - cell viability counter screen (AID 743213); also: nearly all actives have a fitted effect of over 50% in size
How it was run: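 PPARd-bla HEK293H cells (3000/well) got compound plus 300 nM L165041 agonist for 17 h at 37 C. Viability in the same wells came from CellTiter-Glo luminescence after 30 min at room temperature.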

[2] = qHTS assay to identify small molecule agonists of the vitamin D receptor (VDR) signaling pathway - cell viability counter screen (AID 743224); also: nearly all actives have a fitted effect of over 50% in size; also: potency is read from the fitted curve at half-maximal effect; as to activity change, negative = cytotoxicity: series mostly up to about 63 µM
How it was run: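 Here cell health was gauged by luminescent ATP detection (CellTiter-Glo, 30 min RT) in VDR-bla cells that had been incubated with test compounds for 16 h at 37C and 5% CO2.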

[3] = qHTS assay to identify small molecule antagonists of the vitamin D receptor (VDR) signaling pathway - cell viability counter screen (AID 743225); also: nearly all actives have a fitted effect of over 50% in size; also: potency is read from the fitted curve at half-maximal effect
How it was run: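 Parallel cytotoxicity test: VDR-UAS-bla HEK 293T, 3 nM (final) 1-alpha,25-dihydroxyvitamin D3 with test compound, 16 h, 37C. Endpoint is CellTiter-Glo luminescence in the same wells.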

[4] = target: Nuclear receptor ROR-gamma (Homo sapiens) (UniProt P51449); experiment: qHTS assay to identify small molecule antagonists of the retinoid-related orphan receptor gamma (ROR-gamma) signaling pathway (AID 1159521; also: nearly all actives have a fitted effect of over 50% in size; also: potency is read from the fitted curve at half-maximal effect)
How it was run: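 Decreased RORE-driven luciferase luminescence indicates antagonism. Tet-on RORγ CHO cells received compound, then 1 uM final doxycycline 2 h later; signal read after 16 h incubation.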

[5] = qHTS assay to identify small molecule agonists of the AP-1 signaling pathway - cell viability counter screen (AID 1159525; calls by dose curve; also: nearly all actives have a fitted effect of over 55% in size)
How it was run: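 Luminescent ATP readout (Cell Titer Glo, 30 min RT), normalised to DMSO and tetra n-octyl ammonium bromide controls. Cells were ME-180 AP-1-bla in 0.5% dialyzed FBS Opti-MEM, with a 5 h, 37 °C compound exposure.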

[6] = qHTS assay to identify small molecule agonists of the AP-1 signaling pathway (AID 1159526; calls by dose curve)
[7] = qHTS assay to identify small molecule antagonists of the retinoid acid receptor (RAR) signaling pathway - cell viability counter screen (AID 1159551); also: nearly all actives have a fitted effect of over 35% in size; also: potency is read from the fitted curve at half-maximal effect
How it was run: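 Seed C3RL4 cells; next day add compound, then retinol to 1 uM final; incubate 6 h at 37 C; add CellTiter-Glo; read luminescence after 30 min at RT.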

[8] = qHTS assay to identify small molecule antagonists of the retinoic acid receptor (RAR) signaling pathway (AID 1159552; also: nearly all actives have a fitted effect of over 50% in size)
How it was run: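 C3RL4 RARE-luc cells, overnight plating; retinol 1 uM final added right after compound; 6 hr 37 C; luciferase read at 30 min RT.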

[9] = qHTS assay to identify small molecule agonists of the retinoic acid receptor (RAR) signaling pathway (AID 1159553); also: potency is read from the fitted curve at half-maximal effect
How it was run: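 Activation of retinol signaling was monitored via a RARE luciferase reporter in C3RL4 cells. After 6 hr compound treatment at 37 C, detection reagent was added for 30 min at room temperature before luminescence reading.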

[10] = qHTS assay to identify small molecule antagonists of the estrogen related receptor (ERR) signaling pathway - cell viability counter screen (AID 1224818);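 also: series mostly up to about 46 µM; viability measured after 17.5 h of compound exposure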
How it was run: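 In the same ERR cell assay, compound-treated wells (17.5 h, 37 C) were multiplexed with a fluorogenic viability reagent, CellTiter-Fluor, read after 30 min to flag cytotoxic substances.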

[11] = target: Bile acid receptor (Homo sapiens) (UniProt Q96RI1); experiment: qHTS assay to identify small molecule agonists of the farnesoid-X-receptor (FXR) signaling pathway (AID 743220; active = well fitted activation curve with a large enough effect in the signal ratio in the repeat runs, not every such curve was filed as active; the % refers to the signal ratio)
Sequence of Bile acid receptor (Homo sapiens) (Q96RI1 whole entry, looked up): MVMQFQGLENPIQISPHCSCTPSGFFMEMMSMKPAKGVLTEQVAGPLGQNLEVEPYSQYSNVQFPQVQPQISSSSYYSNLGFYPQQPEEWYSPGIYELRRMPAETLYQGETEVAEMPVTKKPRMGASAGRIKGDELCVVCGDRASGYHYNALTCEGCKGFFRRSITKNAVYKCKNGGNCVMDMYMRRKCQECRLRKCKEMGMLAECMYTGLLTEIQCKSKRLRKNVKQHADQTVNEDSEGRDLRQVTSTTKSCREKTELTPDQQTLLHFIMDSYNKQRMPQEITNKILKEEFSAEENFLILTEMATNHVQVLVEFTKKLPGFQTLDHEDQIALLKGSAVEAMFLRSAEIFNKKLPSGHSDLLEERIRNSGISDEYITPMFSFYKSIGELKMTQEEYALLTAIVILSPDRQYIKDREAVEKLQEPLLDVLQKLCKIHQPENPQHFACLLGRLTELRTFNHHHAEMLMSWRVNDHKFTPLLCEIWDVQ
How it was run: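 Beta-lactamase reporter under UAS control in GeneBLAzer FXR HEK 293T cells (5000/well) measured with LiveBLAzer FRET substrate after 2 h at room temperature. Compound exposure lasted 16 h at 37C.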

[12] = target: Vitamin D3 receptor (Homo sapiens) (UniProt P11473); experiment: qHTS assay to identify small molecule agonists of the vitamin D receptor (VDR) signaling pathway (AID 743222; calls by dose curve)
Sequence of Vitamin D3 receptor (Homo sapiens) (P11473 whole entry, looked up): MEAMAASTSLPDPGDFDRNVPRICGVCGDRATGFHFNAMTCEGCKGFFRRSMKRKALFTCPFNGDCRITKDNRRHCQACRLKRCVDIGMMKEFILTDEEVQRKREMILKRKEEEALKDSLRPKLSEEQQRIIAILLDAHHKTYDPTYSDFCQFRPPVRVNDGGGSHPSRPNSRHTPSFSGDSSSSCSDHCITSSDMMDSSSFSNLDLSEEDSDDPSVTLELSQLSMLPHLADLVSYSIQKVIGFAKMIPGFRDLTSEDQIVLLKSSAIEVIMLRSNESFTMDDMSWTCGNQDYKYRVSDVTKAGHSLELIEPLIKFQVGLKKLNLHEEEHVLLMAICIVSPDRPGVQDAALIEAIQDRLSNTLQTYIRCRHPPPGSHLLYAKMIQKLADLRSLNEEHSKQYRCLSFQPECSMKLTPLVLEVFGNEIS
How it was run: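 VDR-bla cells were seeded, left 4 h, treated with compounds in DMSO for 16 h, incubated 2 h at RT with B/G FRET substrate, and read for fluorescence.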

[13] = qHTS assay to identify small molecule agonists of the RXR signaling pathway - cell viability counter screen (AID 1159529); also: nearly all actives have a fitted effect of over 50% in size; also: potency is read from the fitted curve at half-maximal effect;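 as to activity change, negative = cytotoxicity: HEK 293T cells carrying an RXR-alpha UAS beta-lactamase reporter; series mostly up to about 77 µM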
How it was run: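 In this parallel viability measure, GeneBLAzer RXR-alpha HEK 293T cells (2% charcoal-stripped FBS) were given a 5 hr preincubation, treated with compounds 16 hr at 37 C, and read by CellTiter-Glo luminescence.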

[14] = target: Retinoic acid receptor RXR-alpha (Homo sapiens) (UniProt P19793); experiment: qHTS assay to identify small molecule agonists of the RXR signaling pathway (AID 1159527; calls by dose curve; also: nearly all actives have a fitted effect of over 35% in size)
Sequence of Retinoic acid receptor RXR-alpha (Homo sapiens) (P19793 whole entry, looked up): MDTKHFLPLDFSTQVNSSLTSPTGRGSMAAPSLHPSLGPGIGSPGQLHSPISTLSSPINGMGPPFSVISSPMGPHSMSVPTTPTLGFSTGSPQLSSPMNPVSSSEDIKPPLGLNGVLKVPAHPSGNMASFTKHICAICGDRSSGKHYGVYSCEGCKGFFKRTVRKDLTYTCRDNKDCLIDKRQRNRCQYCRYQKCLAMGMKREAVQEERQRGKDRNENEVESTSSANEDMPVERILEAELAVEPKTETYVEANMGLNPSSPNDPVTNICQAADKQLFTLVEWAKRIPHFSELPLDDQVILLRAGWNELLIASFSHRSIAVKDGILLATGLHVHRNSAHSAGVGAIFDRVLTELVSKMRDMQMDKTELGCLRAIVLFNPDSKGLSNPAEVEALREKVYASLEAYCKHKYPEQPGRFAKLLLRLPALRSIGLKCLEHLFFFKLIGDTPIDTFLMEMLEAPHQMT
How it was run: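 16 hr incubation of compound-treated RXR-alpha-UAS-bla HEK 293T cells (2% charcoal-stripped FBS, 37 C) preceded a 2 hr room-temperature LiveBLAzer FRET substrate step and blue/green fluorescence measurement.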

[15] = qHTS assay to identify small molecule agonists of the farnesoid-X-receptor (FXR) signaling pathway - cell viability counter screen (AID 743218); also: potency is read from the fitted curve at half-maximal effect; nearly all actives have a fitted effect of over 45% in size
How it was run: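 After 16 h at 37 C with test compounds, FXR-bla HEK 293T cells were given LiveBLAzer B/G substrate for 2 h at RT and then CellTiter-Glo; luminescence was taken after 30 min.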

[16] = target: Vitamin D3 receptor (Homo sapiens) (UniProt P11473); experiment: qHTS assay to identify small molecule antagonists of the vitamin D receptor (VDR) signaling pathway (AID 743223; active = well fitted inhibition curve with a large enough effect in the signal ratio in the repeat runs, not every such curve was filed as active; the % refers to the signal ratio)
How it was run: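 Reporter line VDR-bla; stimulus 1alpha,25-(OH)2 vitamin D3, 3 nM final; compound co-addition, 16 h 37C/5% CO2; LiveBLAzer B/G substrate 2 h RT; fluorescence intensity.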

CC1=C(/C=C/C(C)=C/C=C/C(C)=C\C(=O)O)C(C)(C)CCC1
Potency [1]: inactive | Potency [2]: inactive | Potency [3]: inactive | Potency [4]: inactive | Potency [5]: inactive | Potency [6]: inactive | Potency [7]: inactive | Potency [8]: inactive | Potency [9]: 0.0194 µM (active) | Potency [10]: inactive

CCCCC/C=C\C=C\C(=O)OCC
outcome [11]: inactive | outcome [12]: inactive | Potency [2]: 40.5 µM (active) | Potency [3]: inactive | Potency [4]: 56.8 µM (active) | Potency [13]: 45.5 µM (active) | Potency [7]: inactive

O=C1C(SCCO)=C(SCCO)C(=O)c2ccccc21
Potency [10]: inactive

COc1cc(C(O)C(=O)O)ccc1O (stereo not drawn)
Potency [10]: inactive

CCN(CC)c1ccc2c(c1)Oc1cc(N(CC)CC)ccc1C21OC(=O)c2ccccc21
Potency [4]: inactive | Potency [5]: inactive | Potency [7]: 11.9 µM (active) | Potency [8]: inactive

c1ccc(-c2nc3ccccc3[nH]2)cc1
Potency [5]: inactive | Potency [6]: inactive | Potency [14]: inactive | Potency [13]: inactive | Potency [8]: inactive

O=C1NC(=O)/C(=C/c2ccc3c(c2)OC(F)(F)O3)S1
Potency [10]: inactive

S=C1NC=NC2N=CNC12 (stereo not drawn)
Potency [15]: 11 µM (active) | outcome [11]: inactive | outcome [12]: inactive | Potency [16]: inactive | Potency [2]: 3.09 µM (active) | Potency [3]: 7.77 µM (active) | Potency [5]: inactive | Potency [6]: inactive | Potency [13]: 6.92 µM (active) | Potency [9]: inactive

O=S(=O)(c1ccc(OCc2ccccc2)cc1)c1ccccc1O
Potency [5]: inactive | Potency [13]: inactive

O=C(O)C[C@H](O)C[C@H](O)/C=C/c1c(C2CC2)nc2ccccc2c1-c1ccc(F)cc1
viability change, negative = cytotoxic [5]: 2.51% [at 15.8 µM] | activation [6]: 4.12% [at 15.8 µM] | activation [14]: -9.56% [at 15.8 µM] | activity change, negative = cytotoxicity [7]: 1.42% [at 19 µM]

[Li+]
Potency [10]: inactive

NC1CCN(O)C1=O (stereo not drawn)
Potency [10]: inactive

COc1ccc(CCN(C)CCc2ccc(OC)c(OC)c2)cc1OC
Potency [10]: inactive

COc1ccc(-c2cc(=O)c3c(O)c(OC)c(OC)cc3o2)cc1O
Potency [10]: inactive

CC1C(=O)N(C)C(=O)c2nc[nH]c21 (stereo not drawn)
Potency [10]: inactive

CN=c1nc(-c2ccccc2)n(-c2ccccc2)s1
Potency [10]: inactive

O=C1Cc2c([nH]c3ccc(Br)cc23)-c2ccccc2N1
Potency [10]: inactive

NCCCNCCCCNCCCN
Potency [10]: inactive

O=C(O)CCC(=O)N1CCCC1C(=O)O (stereo not drawn)
Potency [10]: inactive

CCCCCCCC/C=C\CCCCCCCC(=O)NCCO
Potency [10]: inactive

NC[C@H]1O[C@@H](n2cnc3c(N)ncnc32)[C@H](O)[C@@H]1O
Potency [10]: inactive

C[C@@H](c1ncncc1F)[C@](O)(Cn1cncn1)c1ccc(F)cc1F
Potency [10]: inactive

CC(C)NC[C@H](O)COc1ccc(CC(N)=O)cc1
Potency [10]: inactive

C=CCN1CCc2cc(O)c(O)cc2C(c2ccccc2)C1 (stereo not drawn)
Potency [10]: inactive

CC(C)C[C@H](NC(=O)C1OC1C(=O)O)C(=O)NCCCCN=C(N)N (stereo partly drawn)
Potency [10]: inactive

S=c1[nH]c(-c2ccccc2)cn1-c1ccccc1
Potency [10]: inactive

COCCOc1cc2ncnc(Cl)c2cc1OCCOC
Potency [10]: inactive

O=C1NC(=O)C(c2ccccc2[N+](=O)[O-])=C1Nc1ccc(O)c(Cl)c1
Potency [10]: inactive
